Shiga toxin inh = inhibitors of Shiga toxin in Vero cells; Vero cells, Shiga toxin protein synthesis inhibition reporter; inhibition, % at 38.7 µM; actives 9.2% (n = 290,000); in the data active = inhibition mostly above about 28%, no sharp cut-off; inactive = mostly below about 43%; note: 0% is about no effect
SARS PLP yeast = blocks SARS-CoV papain-like protease in a yeast assay; Potency, µM (highest dose often 32.9 µM), inactives show top-dose activity, positive = growth rescue, actives largely listed as activators; AID 485353; S. cerevisiae expressing SARS-CoV PLpro, growth rescue; actives 0.19% (n = 330,000); note: potency is the fitted concentration of half-maximal effect; 0% is about no effect; nearly all actives have a fitted effect of over 55% in size
NS1 inh = inhibitors of influenza NS1 protein function. Potency, µM (series often up to 46.1 µM), for the others: top-dose activity, positive = more growth. actives 0.4% (n = 270,000); note: potency is the fitted concentration of half-maximal effect; actives are rising curves; nearly all actives have a fitted effect of over 50% in size
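OD600 was taken as the measure of yeast growth restored by compound in an NS1-expressing S. cerevisiae strain. Cells had been washed out of glucose medium and diluted 1:100 into galactose -URA medium, pH 6.0.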
CHX counter = counter-screen hit for Shiga toxin inhibitors, cycloheximide; cell reporter, cycloheximide protein synthesis inhibition counterscreen; actives 12% (n = 300,000); AID 2314; max response, %; in the data active = max response mostly above about 13%, no sharp cut-off; inactive = mostly below about 14%; note: read at 38.3 µM for the half of the compounds with a filed dose; 0% is about no effect
Starred values were filed as active, the others as inactive; i = inactive; ? = inconclusive; / = no result shown; + = active, no number; ! = not active in a repeat; [ ] = another dose, or the depositor's remark. An excerpt weighted towards active compounds, which were near 12% of everything screened. Unless noted, calls come from the whole dose curve.

SMILES	Shiga toxin inh	SARS PLP yeast	NS1 inh	CHX counter
CCOC(=O)N1CCN(Cc2nc(CC3CC3)no2)CC1	33.6*	0.6%	-5.2%	27.3*
C/C(=N\Nc1ccccn1)c1ccc(N2CCOCC2)cc1	115.9*	-1.3%	/	41.5*
CN(c1ccccc1)c1ccc(/C=N/NC(=O)CC#N)cc1	58.1*	9.1%	?	28.5*
CCCCC/C=C\C/C=C\C/C=C\C/C=C\CCCC(=O)N(Cc1ccc(O)c(Cl)c1)Cc1ccc(O)c(Cl)c1	62.8*	/	/	39.6
Cc1ccn2cc(-c3ccc(NS(=O)(=O)c4ccccc4)cc3)nc2c1	12.9*	17.2%	2.9%	16.4
COc1ccc(NC(=O)c2ccc(S(=O)(=O)NCc3cccnc3)cc2)cc1	30.9	-0.2%	1.8%	9.5*
CC1(CC(=O)N/N=C/c2ccc(-c3ccc(C(=O)O)cc3)o2)OCCO1	19.5	-7.7%	7.4%	20.7
Cc1ccn2cc(-c3ccc(Br)cc3)nc2c1	21.9*	-3.9%	-59.0%	38.3*
Oc1ccc2c(ccc3[nH]cnc32)c1	50.8*	0.5%	7.7%	27.9*
Cn1c(C(=O)OC(C(=O)NCC2CCCO2)c2cccnc2)cc2sccc21 (stereo not drawn)	-3.2	1.0%	-3.4%	7.6
Cc1ccc2nc(-c3ccc(NS(=O)(=O)c4ccccc4)cc3)sc2c1	+	2.4%	14.0%	29.3*
Cn1c(O)c(N=NC(=O)c2ccccc2O)c2ccccc21	62.3*	-2.7%	3.6%	36.9*
O=C1CCNc2cc3ccccc3cc21	32.1	-1.9%	?	24.9*
O=[N+]([O-])c1ccccc1S(=O)(=O)N(CC1CO1)c1ccccc1 (stereo not drawn)	1.5	1.4%	9.0%	-1.5
COc1ccccc1CNC(=O)COC(=O)c1n[nH]c2ccccc12	11.9	3.8%	-4.0%	13.3
Cn1c(=O)c(C(=O)N2CCc3ccccc32)cc2cccnc21	/	-6.2%	/	/
O=C(Nc1ccccc1)/C(=C1\CCCN1)[N+](=O)[O-]	4.3	-0.8%	/	11.8
COc1cc(CN2CCc3ccccc3C2)ccc1O	54.2*	-0.4%	4.5%	29.9*
C/C(=N\NC(=O)c1cccc([N+](=O)[O-])c1)c1ccncc1	27.3	3.2%	/	10.0
CC(=O)c1sc(NC(=O)c2ccccc2C)nc1C	51.4	-6.4%	/	47.1*
COc1cccc(CNC(=O)CCNS(=O)(=O)c2ccc(C)cc2)c1	/	0.1%	/	/
Cc1ccc(-c2nc(C#N)c(N3CCC(C)CC3)o2)cc1	64.6	-1.8%	-32.8%	16.6*
CCC1CCCCN1CCCNC(=O)Cn1c(=O)c2cccn2c2cccnc21 (stereo not drawn)	-2.6	?	0.0%	-5.5
COc1ccc([C@]23Cc4cc(C#N)ccc4C(O2)c2c(cc(-c4ccccc4)oc2=O)O3)cc1	i	-7.8%[6.58 µM]	14.9%	-1.8
CC1(CC(=O)N/N=C/c2ccc(-c3ccc(Cl)cc3)o2)OCCO1	13.2	-3.0%	-4.9%	14.5*
SMILES	Shiga toxin inh	SARS PLP yeast	NS1 inh	CHX counter
CCCCN(C(=O)Cc1cccs1)c1nnc(-c2cccnc2)s1	44.0*	2.6%	-4.5%	20.0*
COc1ccc(C2=NOC(C(=O)NCC(C)C)C2)cc1 (stereo not drawn)	60.9*	2.3%	-10.1%	44.7*
CC12CCC(=O)N1C(C(=O)Nc1nnc(SCc3ccccc3F)s1)CS2 (stereo not drawn)	55.8*	-7.2%	9.4%	19.7*
c1ccc(Sc2ncnc3ccccc23)cc1	35.8	-1.7%	-54.4%	12.4*
CCCCn1c(O)c(C(=O)/C=C/c2ccc3c(c2)OCO3)c(=O)[nH]c1=O	-24.1	-0.1%	?	-0.4
CCOC(=O)c1cnc(SCc2ccccc2)nc1N	108.9*	-2.3%	-12.8%	46.7*
COc1cccc(-c2sc3ccc(OC)cc3c2C#CCCO)c1	/	4.1%	/	/
O=C(/C=C/c1ccccc1Cl)Nc1cccc(S(=O)(=O)NC2=NCCCCC2)c1	64.6*	-3.4%	?	23.0*
O=C(NC1CCCC1)c1cc(-c2ccc(Cl)cc2)on1	59.3*	-0.1%	-2.5%	27.5*
CC(=O)N1CC=CC1(CC(C)C)C(=O)NCCN1CCOCC1 (stereo not drawn)	54.8*	-7.8%	-11.0%	34.1*
COc1ccc(C2=NOC(C(=O)N3CCCc4ccccc43)C2)cc1 (stereo not drawn)	40.1	-16.5%	-138.1%	22.6*
COc1ccc(-c2cc(C(=O)NCC3CCCO3)on2)cc1OC (stereo not drawn)	-5.0	-2.5%	-12.8%	3.0
CN(C)C(/C=C/Nc1ccc([N+](=O)[O-])cc1)=C(C#N)C#N	-6.3	1.6%	/	-8.2
CCOC(=O)CSC1=Nc2ccccc2C2=NC(CC(=O)NCc3ccc4c(c3)OCO4)C(=O)N12 (stereo not drawn)	-2.0	2.3%	11.3%	10.8
CCOC(=O)C1(Cc2ccc(OC)cc2)CCN(C(=O)C2=CCCC2)CC1	21.6	-0.2%	-7.3%	1.1
O=C(N/N=C/c1ccccc1OCC(=O)N1CCCC1)C(=O)Nc1ccccc1F	+	-2.5%	5.0%	33.1*
Cc1ccccc1CN(C)Cc1cc(=O)oc2c(C)c(C)ccc12	48.9	-14.0%	-30.5%	23.0*
O=C(Nc1cccnc1)c1cc(-c2ccc(Cl)c(Cl)c2)on1	47.2*	-4.1%	-5.8%	20.9*
N=c1ccn(CC(=O)c2ccc(-c3ccccc3)cc2)cc1	-5.4	-1.5%	-5.5%	-0.7
CCC(Oc1ccccc1)C(=O)Nc1ncc([N+](=O)[O-])s1 (stereo not drawn)	12.2	-5.7%	-84.0%	2.3
CC[C@@]1(c2ccccc2)NC(=O)NC1=O	11.0	/	/	5.9
Cc1ccc(Nc2nc(-c3c(C)nc4ncccn34)cs2)cc1	-5.4	-11.5%	-14.5%	-0.6
Cc1ccn2cc(CNS(=O)(=O)c3cccs3)nc2c1	46.0*	3.5%	7.1%	22.7*
CCOC(=O)c1sc(NC(=O)CSc2n[nH]c(CC(C)C)n2)nc1C	-18.1	9.4%	-1.2%	-2.6
Cc1ccc(C(=O)Nc2ccc3c(c2)ncn3C)cc1	112.1*	1.7%	-3.7%	25.8*
SMILES	Shiga toxin inh	SARS PLP yeast	NS1 inh	CHX counter
COC(=O)c1c(NC(=O)C2CCC2)sc(C(=O)N(C)C)c1C	-6.8	7.2%	-3.2%	-1.2
Cc1ccsc1/C=N/n1c(-c2ccccn2)n[nH]c1=S	12.8	-15.4%	?	9.5
Cc1ccc(C(=O)Nc2ccc(O)c(C(=O)O)c2)o1	-7.5	-6.1%	-6.5%[9.22 µM]	-2.0
COc1ccc(C2=NN(C(=O)CSc3nnc(-c4ccccc4F)o3)C(c3ccco3)C2)cc1 (stereo not drawn)	-7.9	-0.3%	6.8%	-2.2
COC(=O)c1ccccc1NC(=O)c1cc(-c2cccs2)on1	-12.5	4.7%	-3.8%	-1.8
O=C(O)c1cc(N/N=C/c2ccc(N3CCOCC3)cc2)ccc1Cl	136.9*	-0.1%	-2.7%	59.4*
O=C(NCCCn1ccnc1)/C(=C\c1cccs1)NC(=O)c1cccs1	14.0	-0.2%	/	7.9
O=C(O)C1CCC(N2C(=O)c3cccc([N+](=O)[O-])c3C2=O)CC1 (stereo not drawn)	-7.9	-1.4%	6.6%	1.2
O=C(c1ccccc1)N1CCN(c2ncnc3c2cnn3-c2ccccc2)CC1	16.5	-0.7%	0.2%	14.0
